Laboratory results reported in PubChem BioAssay (NCI).
The panel holds about 79,000 compounds, 15% with a hit somewhere; the sample as a whole holds those more often. Calls of active or inactive are those of the source. Rule as the data show it: active = growth inhibition above about 70%; inactive = the rest.

Assay: NCI Yeast Anticancer Drug Screen. Data for the wt2 strain (AID 169);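 also: 0% = growth of vehicle-treated yeast cultures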
Conditions: S. cerevisiae wt2 strain growth inhibition, hits give high values
Method: Growth inhibition of yeast strains with defined genetic alterations is measured as a screen for potential anti-cancer activity. Selected strains with alterations in DNA damage repair or cell cycle control were exposed to compounds and growth inhibition was measured relative to vehicle treated controls. The strain used in this assay is wt2

Measured: growth inhibition

O=c1[nH]cc(F)c(=O)[nH]1
active: at 33.0 µM 86% | at 100.0 µM 95%
inactive: at 1.2 µM 1% | at 3.7 µM 17% | at 11.0 µM 58%

CN(C)N1C(=O)SCC(c2ccccc2)(c2ccccc2)C1=O
inactive: at 1.2 µM -2% | at 3.7 µM -3% | at 11.0 µM -1% | at 33.0 µM 4% | at 100.0 µM 11%

O=S(=O)(Oc1c(Cl)cc(Cl)cc1Cl)c1ccccc1
inactive: at 1.2 µM -1% | at 3.7 µM -4% | at 11.0 µM -7% | at 33.0 µM -2% | at 100.0 µM 10%

CCCCCCCCCCCCOC1C(COCCN2CCCC2)OC2OC(C)(C)OC21 (stereo not given)
inactive: at 1.2 µM -13% | at 3.7 µM -28%
active: at 11.0 µM 78% | at 33.0 µM 98% | at 100.0 µM 98%

O=C1C=CC(=O)N1c1ccc(Br)cc1Cl
active: at 1.2 µM 76% | at 3.7 µM 101% | at 11.0 µM 99% | at 33.0 µM 99% | at 100.0 µM 99%

CCCCCCCCCC/C=C\CC(=O)O
inactive: at 1.2 µM -2% | at 3.7 µM 6% | at 11.0 µM -3% | at 33.0 µM 3%
active: at 100.0 µM 98%

CC[N+]1(C)CCC(O)(/C=C/c2ccc(Cl)c(Cl)c2)C(C(=O)/C=C/c2ccc(Cl)c(Cl)c2)C1 (stereo not given)
inactive: at 1.2 µM -4% | at 3.7 µM 29%
active: at 11.0 µM 99% | at 33.0 µM 99% | at 100.0 µM 99%

Cc1cccc[c]1[Sn]([Cl])([S]/C(C#N)=N/N=C/c1ccc(N(C)C)cc1)[c]1ccccc1C
active: at 100.0 µM 89%
inactive: at 1.2 µM -1% | at 3.7 µM -2% | at 11.0 µM -6% | at 33.0 µM 32%
